# Measured values as given in the supplement of paper PMC10849652.
# Of roughly 8,800 targets only a part is listed; those with a hit were picked by preference. About 0.5% of all pairs of compound and target were hits.
# Assays:
# Test in all cases: log2 fold change, soluble protein after heating vs DMSO (PISA); higher = thermal stabilisation; K562 lysate, 10 uM; active = over 0.2 and 3.5 SD of the protein, either way, in both replicates (recomputed)
# [1] = compound: NCC(=O)Nc1ccc(-n2nc(C(F)(F)F)cc2-c2ccc3c(ccc4ccccc43)c2)cc1
# Outline: (§1)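 Pellets of K562 cells were dounce-homogenised in PBS pH 7.4 with 1 mM MgCl2, and the crude extract was held at 1 mg/mL protein for a 30 min treatment with 10 μM compound. Aliquots were heated for 3 min over 48°C-58°C and pooled before NP-40 was added to 0.5% at 4°C. The supernatant from 21,000xg for 90 min was quantified by TMTpro 16plex LC-MS/MS with channel sums equalised. Values are reported from duplicates as log-two fold change in thermal stability relative to solvent controls.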
# [2] = compound: O=C(CCCCCCC(=O)Nc1ccccc1)NO [vorinostat]
# Outline: as §1
# [3] = compound: O=C(O)c1ccc2c(c1)nc(Nc1cccc(Cl)c1)c1ccncc12 [silmitasertib]
# Outline: as §1
# [4] = compound: O=C1NC(=O)C(c2cnc3ccccn23)=C1c1cn2c3c(cc(F)cc13)CN(C(=O)N1CCCCC1)CC2
# Outline: as §1
# [5] = compound: c1cn2cc(-c3ccc4cn[nH]c4c3)nc(Nc3ccc(N4CCOCC4)cc3)c2n1 [entospletinib]
# Outline: as §1
# Sequence of UniProt Q9Y4E5 (Q9Y4E5 whole entry, looked up): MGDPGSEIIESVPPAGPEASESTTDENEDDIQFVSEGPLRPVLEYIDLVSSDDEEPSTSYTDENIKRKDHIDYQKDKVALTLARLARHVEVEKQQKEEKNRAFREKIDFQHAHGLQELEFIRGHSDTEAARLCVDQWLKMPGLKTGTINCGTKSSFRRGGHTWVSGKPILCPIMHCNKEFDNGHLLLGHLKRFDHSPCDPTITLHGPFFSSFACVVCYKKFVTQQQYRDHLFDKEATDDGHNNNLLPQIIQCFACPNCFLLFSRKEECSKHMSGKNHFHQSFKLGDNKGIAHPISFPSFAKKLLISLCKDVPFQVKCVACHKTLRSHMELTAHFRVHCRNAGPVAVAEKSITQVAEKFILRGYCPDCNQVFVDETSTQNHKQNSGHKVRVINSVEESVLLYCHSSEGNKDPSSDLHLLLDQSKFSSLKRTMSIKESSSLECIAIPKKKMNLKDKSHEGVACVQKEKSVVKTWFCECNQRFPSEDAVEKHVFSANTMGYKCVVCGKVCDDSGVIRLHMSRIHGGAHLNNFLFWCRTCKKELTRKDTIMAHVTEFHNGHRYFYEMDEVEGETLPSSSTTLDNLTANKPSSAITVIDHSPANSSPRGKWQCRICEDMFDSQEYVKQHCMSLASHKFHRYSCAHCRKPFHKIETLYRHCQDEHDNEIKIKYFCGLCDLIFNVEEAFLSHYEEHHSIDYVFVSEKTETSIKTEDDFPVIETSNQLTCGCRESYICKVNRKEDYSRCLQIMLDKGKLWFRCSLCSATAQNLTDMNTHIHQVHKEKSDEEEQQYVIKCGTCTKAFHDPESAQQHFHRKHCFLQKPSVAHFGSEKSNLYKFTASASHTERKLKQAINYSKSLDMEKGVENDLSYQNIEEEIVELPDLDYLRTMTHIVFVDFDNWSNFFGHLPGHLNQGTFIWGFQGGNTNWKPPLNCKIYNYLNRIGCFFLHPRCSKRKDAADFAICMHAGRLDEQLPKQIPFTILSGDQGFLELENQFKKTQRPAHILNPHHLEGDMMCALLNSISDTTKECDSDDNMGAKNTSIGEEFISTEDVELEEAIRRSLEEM
# Sequence of UniProt Q9Y2X9 (Q9Y2X9 whole entry, looked up): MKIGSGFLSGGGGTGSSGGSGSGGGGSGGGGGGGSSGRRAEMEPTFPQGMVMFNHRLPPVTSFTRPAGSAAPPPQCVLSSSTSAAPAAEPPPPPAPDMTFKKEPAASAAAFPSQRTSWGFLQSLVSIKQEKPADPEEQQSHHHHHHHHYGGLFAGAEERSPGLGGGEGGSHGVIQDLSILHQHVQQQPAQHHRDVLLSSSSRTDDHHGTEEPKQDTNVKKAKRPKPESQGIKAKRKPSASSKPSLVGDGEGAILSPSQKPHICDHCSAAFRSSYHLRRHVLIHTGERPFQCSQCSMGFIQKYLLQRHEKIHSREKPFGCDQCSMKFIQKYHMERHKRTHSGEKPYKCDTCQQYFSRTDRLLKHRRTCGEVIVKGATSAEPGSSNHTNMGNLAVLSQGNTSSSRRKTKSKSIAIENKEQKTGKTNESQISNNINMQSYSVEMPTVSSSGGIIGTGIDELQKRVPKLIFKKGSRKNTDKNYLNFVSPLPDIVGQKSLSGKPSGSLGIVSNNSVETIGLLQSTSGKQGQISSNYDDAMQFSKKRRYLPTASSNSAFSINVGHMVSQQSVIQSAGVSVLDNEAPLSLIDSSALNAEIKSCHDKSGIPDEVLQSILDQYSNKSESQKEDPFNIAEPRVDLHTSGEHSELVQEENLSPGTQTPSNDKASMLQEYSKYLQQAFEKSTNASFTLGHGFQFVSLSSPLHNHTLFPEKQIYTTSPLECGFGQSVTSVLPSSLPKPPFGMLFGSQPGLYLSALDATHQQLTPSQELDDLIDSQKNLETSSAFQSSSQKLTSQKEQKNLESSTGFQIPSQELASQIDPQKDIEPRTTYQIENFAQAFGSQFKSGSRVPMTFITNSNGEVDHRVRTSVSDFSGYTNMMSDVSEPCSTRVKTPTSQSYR
# Sequence of UniProt Q7Z3J2 (Q7Z3J2 whole entry, looked up): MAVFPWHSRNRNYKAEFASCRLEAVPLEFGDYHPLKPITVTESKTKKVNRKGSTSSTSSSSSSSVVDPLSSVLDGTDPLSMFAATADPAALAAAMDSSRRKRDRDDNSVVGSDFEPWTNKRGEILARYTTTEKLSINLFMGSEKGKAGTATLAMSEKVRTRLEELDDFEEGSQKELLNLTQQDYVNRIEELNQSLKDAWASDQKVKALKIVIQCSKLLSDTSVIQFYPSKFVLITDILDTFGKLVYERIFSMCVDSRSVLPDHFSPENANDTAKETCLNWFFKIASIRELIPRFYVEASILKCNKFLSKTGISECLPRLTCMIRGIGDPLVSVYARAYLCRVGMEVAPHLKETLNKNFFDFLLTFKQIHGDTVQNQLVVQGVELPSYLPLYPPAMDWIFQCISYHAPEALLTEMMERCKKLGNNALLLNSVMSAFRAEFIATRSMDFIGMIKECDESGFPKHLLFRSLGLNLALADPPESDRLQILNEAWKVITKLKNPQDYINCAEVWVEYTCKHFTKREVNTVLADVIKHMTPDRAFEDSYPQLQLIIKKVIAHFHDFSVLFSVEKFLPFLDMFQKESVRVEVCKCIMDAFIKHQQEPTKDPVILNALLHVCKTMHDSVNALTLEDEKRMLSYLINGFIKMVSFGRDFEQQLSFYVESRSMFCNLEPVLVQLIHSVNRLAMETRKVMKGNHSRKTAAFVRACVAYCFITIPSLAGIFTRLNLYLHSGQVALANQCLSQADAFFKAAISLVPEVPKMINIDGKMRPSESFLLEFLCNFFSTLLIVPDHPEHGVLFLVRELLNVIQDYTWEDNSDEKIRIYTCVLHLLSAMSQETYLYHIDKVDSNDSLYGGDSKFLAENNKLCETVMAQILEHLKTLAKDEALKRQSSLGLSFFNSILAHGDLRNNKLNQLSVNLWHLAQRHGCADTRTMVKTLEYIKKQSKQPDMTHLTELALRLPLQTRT
# Sequence of UniProt Q96TA2 (Q96TA2 whole entry, looked up): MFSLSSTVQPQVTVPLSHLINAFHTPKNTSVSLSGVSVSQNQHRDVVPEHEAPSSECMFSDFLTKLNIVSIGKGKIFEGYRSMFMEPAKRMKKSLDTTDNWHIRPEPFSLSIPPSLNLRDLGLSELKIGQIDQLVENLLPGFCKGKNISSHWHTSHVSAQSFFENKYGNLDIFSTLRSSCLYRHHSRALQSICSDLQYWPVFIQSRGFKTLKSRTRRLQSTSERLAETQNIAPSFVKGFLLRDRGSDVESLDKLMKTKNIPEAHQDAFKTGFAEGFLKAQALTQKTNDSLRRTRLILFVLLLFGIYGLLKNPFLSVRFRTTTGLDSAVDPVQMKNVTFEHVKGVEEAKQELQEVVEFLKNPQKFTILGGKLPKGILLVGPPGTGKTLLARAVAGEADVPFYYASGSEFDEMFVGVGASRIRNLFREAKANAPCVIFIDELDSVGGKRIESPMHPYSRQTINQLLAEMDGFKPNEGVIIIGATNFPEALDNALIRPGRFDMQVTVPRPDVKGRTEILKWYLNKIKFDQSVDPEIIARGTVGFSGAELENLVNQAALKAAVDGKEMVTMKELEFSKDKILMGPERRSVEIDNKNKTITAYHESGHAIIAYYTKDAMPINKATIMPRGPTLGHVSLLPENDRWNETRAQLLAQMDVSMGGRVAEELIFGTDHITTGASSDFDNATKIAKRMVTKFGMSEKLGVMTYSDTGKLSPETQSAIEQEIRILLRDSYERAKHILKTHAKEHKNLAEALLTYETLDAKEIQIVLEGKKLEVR
# Sequence of UniProt A8MPS7 (A8MPS7 whole entry, looked up): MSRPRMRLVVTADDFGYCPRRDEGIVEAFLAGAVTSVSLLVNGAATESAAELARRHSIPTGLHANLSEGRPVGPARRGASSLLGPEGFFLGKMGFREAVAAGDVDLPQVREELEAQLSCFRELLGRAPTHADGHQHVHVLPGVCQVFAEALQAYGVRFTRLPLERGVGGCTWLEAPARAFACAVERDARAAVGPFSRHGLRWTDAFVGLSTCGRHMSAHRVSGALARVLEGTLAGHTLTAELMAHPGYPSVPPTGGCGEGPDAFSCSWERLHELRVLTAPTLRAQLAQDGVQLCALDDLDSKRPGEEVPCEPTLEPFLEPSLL
# Sequence of UniProt P04004 (P04004 whole entry, looked up): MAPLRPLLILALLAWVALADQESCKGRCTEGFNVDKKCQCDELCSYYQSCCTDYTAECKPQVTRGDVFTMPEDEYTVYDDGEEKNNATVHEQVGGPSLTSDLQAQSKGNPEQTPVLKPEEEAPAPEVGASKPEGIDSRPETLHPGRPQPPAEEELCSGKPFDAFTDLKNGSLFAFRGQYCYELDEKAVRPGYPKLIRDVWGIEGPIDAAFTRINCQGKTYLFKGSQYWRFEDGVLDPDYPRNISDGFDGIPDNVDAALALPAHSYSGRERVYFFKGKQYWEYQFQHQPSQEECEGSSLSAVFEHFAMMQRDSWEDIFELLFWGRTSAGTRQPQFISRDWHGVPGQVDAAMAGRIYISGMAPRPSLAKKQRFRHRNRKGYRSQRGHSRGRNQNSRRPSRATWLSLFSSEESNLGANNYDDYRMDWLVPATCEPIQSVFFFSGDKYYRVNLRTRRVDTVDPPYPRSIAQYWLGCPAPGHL
# Sequence of UniProt O00488 (O00488 whole entry, looked up): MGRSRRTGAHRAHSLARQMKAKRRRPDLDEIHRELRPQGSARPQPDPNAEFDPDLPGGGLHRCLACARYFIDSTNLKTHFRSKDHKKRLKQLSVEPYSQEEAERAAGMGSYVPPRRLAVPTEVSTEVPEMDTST
# Sequence of UniProt Q99986 (Q99986 whole entry, looked up): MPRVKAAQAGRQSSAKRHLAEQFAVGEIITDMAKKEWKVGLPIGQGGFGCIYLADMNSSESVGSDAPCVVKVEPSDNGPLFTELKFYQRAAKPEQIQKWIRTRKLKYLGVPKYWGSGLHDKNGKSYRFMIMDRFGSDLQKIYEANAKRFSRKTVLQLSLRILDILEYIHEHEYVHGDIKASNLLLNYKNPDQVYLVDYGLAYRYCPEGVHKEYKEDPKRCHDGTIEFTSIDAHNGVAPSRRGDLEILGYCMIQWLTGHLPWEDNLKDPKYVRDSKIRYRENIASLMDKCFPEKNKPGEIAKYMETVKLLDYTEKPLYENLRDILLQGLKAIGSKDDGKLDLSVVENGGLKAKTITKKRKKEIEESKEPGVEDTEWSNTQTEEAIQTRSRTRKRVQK
Target,log2 fold change [1],log2 fold change [2],log2 fold change [3],log2 fold change [4],log2 fold change [5]
ZNF451 (UniProt Q9Y4E5),0.064 (inactive),-0.538 (active),-0.003 (inactive),-0.013 (inactive),0.019 (inactive)
WDR3 (UniProt Q9UNX4),-0.031 (inactive),-0.255 (active),0.044 (inactive),0.01 (inactive),-0.001 (inactive)
USP10 isoform 2 (UniProt Q14694),0.022 (inactive),-0.294 (active),0 (inactive),-0.002 (inactive),-0.002 (inactive)
YWHAQ (UniProt P27348),-0.047 (inactive),-0.052 (inactive),-0.012 (inactive),0.013 (inactive),0.022 (inactive)
ZC2HC1A (UniProt Q96GY0),0.104 (inactive),-0.066 (inactive),0.054 (inactive),-0.008 (inactive),-0.005 (inactive)
ZNF593 (UniProt O00488),-0.029 (inactive),0.191 (inactive),-0.001 (inactive),0.044 (inactive),0.027 (inactive)
ZNHIT6 (UniProt Q9NWK9),0.001 (inactive),-0.218 (active),-0.041 (inactive),0.002 (inactive),-0.062 (inactive)
ZNF318 (UniProt Q5VUA4),0.064 (inactive),-0.332 (active),-0.045 (inactive),-0.059 (inactive),-0.024 (inactive)
YDJC (UniProt A8MPS7),0.048 (inactive),-0.443 (active),0.023 (inactive),-0.051 (inactive),0.051 (inactive)
WDR41 (UniProt Q9HAD4),-0.017 (inactive),-0.284 (active),0.022 (inactive),-0.08 (inactive),0.01 (inactive)
ULK3 isoform 4 (UniProt Q6PHR2),-0.102 (inactive),-0.05 (inactive),0.242 (inactive),0.046 (inactive),0.273 (inactive)
WDR6 (UniProt Q9NNW5),0.012 (inactive),-0.321 (active),0.01 (inactive),-0.025 (inactive),0 (inactive)
WIPI1 (UniProt Q5MNZ9),–,0.088 (inactive),-0.051 (inactive),0.026 (inactive),-0.001 (inactive)
UNC13A (UniProt Q9UPW8),–,-0.485 (inactive),0.078 (inactive),–,–
YME1L1 (UniProt Q96TA2),-0.001 (inactive),0.04 (inactive),0.007 (inactive),-0.008 (inactive),0.02 (inactive)
WAS (UniProt P42768),–,-0.07 (inactive),0.025 (inactive),–,-0.055 (inactive)
WAC isoform 5 (UniProt Q9BTA9),–,-0.002 (inactive),0.351 (inactive),–,–
YTHDC2 (UniProt Q9H6S0),0.061 (inactive),-0.231 (active),-0.007 (inactive),0.018 (inactive),0.013 (inactive)
ZSCAN21 (UniProt Q9Y5A6),–,–,–,–,-0.208 (inactive)
ZYG11A (UniProt Q6WRX3),–,0.719 (active),0.17 (inactive),–,–
VTN (UniProt P04004),0.126 (inactive),-0.07 (inactive),-0.076 (inactive),-0.085 (inactive),-0.146 (inactive)

Target,log2 fold change [1],log2 fold change [2],log2 fold change [3],log2 fold change [4],log2 fold change [5]
ZSCAN26 (UniProt Q16670),–,–,–,-0.024 (inactive),–
USP34 (UniProt Q70CQ2),0.005 (inactive),-0.208 (active),0.05 (inactive),-0.012 (inactive),-0.005 (inactive)
ZNF281 (UniProt Q9Y2X9),–,-0.403 (active),-0.084 (inactive),-0.072 (inactive),–
ZDHHC17 (UniProt Q8IUH5),0.065 (inactive),–,–,-0.067 (inactive),0.009 (inactive)
UTRN isoform 2 (UniProt P46939),–,0.173 (inactive),-0.144 (inactive),–,-0.424 (inactive)
XPO1 (UniProt O14980),0.009 (inactive),-0.233 (active),0.003 (inactive),-0.001 (inactive),0.036 (inactive)
VAC14 (UniProt Q08AM6),-0.02 (inactive),-0.229 (active),0.041 (inactive),0.005 (inactive),-0.008 (inactive)
WDR62 isoform 4 (UniProt O43379),0.045 (inactive),-0.423 (active),0.01 (inactive),-0.014 (inactive),-0.016 (inactive)
VASN (UniProt Q6EMK4),–,0.233 (inactive),-0.263 (inactive),–,-0.027 (inactive)
YBEY (UniProt P58557),0.035 (inactive),-0.136 (inactive),0.063 (inactive),–,0.029 (inactive)
ZFYVE19 (UniProt Q96K21),0.026 (inactive),0.105 (inactive),0.002 (inactive),0.01 (inactive),-0.012 (inactive)
ZNF652 (UniProt Q9Y2D9),–,–,–,-0.042 (inactive),–
VPS35L (UniProt Q7Z3J2),0.019 (inactive),-0.266 (active),0.027 (inactive),-0.006 (inactive),0.015 (inactive)
USP8 (UniProt P40818),0.012 (inactive),-0.324 (active),0.013 (inactive),0.009 (inactive),0.012 (inactive)
VAV1 (UniProt P15498),-0.003 (inactive),-0.268 (active),0 (inactive),-0.027 (inactive),0.004 (inactive)
XAB2 (UniProt Q9HCS7),-0.012 (inactive),-0.259 (active),0.005 (inactive),-0.023 (inactive),-0.006 (inactive)
UNKL (UniProt E9PDK2),-0.336 (inactive),–,–,0.003 (inactive),0.108 (inactive)
ZMYM2 (UniProt Q9UBW7),-0.125 (inactive),-0.609 (active),0.034 (inactive),0.019 (inactive),0.069 (inactive)
ZNF346 (UniProt Q9UL40),–,0.137 (inactive),0.018 (inactive),-0.05 (inactive),0.02 (inactive)
VRK1 (UniProt Q99986),-0.013 (inactive),-0.08 (inactive),0.091 (inactive),0.002 (inactive),0.056 (inactive)
